Measurements published in PubChem BioAssay AID1159580 (chemical genetic matrix, 2015).
“And” between values parts separate entries of the source, which are not always exact repeats. Identical values can stand only once. Among all 5,500 compounds or so, about 2,000 (36%) were called active. Not shown: some 18% with an inconclusive outcome. Cut-off read from the data, not from the text of the source: active = normalized growth mostly below about 0.91 (no sharp cut-off); inconclusive = no clear call, values can overlap the other calls; inactive = mostly above about 0.92. The list shows a part of the results.

Test: chemical genetic growth profiling, strain panel (AID 1159580);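 note: tested at 20 µM; growth read once vehicle control cultures reached saturation at 30 °C; 1 = growth at the plate median or of vehicle wells; lower values mean less growth of the strain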
Settings: S. cerevisiae deletion strains, growth OD

Measured: normalized growth

C[C@@H]1CC[C@@]23CCC4(C)[C@@](C=CC5[C@@]6(C)CC[C@H](O)C(C)(C)C6CC[C@]54C)(OC2=O)C3[C@H]1C (some centres not stated)
inactive: locus YAL021C, strain ccr4, stronger effect = lower value 0.999 | locus YAL026C, strain drs2, stronger effect = lower value 1.01 | locus YAL030W, strain snc1, stronger effect = lower value 1 | locus YBL061C, strain skt5, stronger effect = lower value 1.06 | locus YBR009C, strain hhf1, stronger effect = lower value 1 | locus YBR021W, strain FUR4, stronger effect = lower value 0.999 | locus YBR023C, strain chs3, stronger effect = lower value 1.02 | locus YBR171W, strain sec66, stronger effect = lower value 1 | locus YBR229C, strain ROT2, stronger effect = lower value 1 | locus YBR231C, strain swc5, stronger effect = lower value 1.09 | locus YCL011C, strain gbp2, stronger effect = lower value 1 | locus YCL016C, strain dcc1, stronger effect = lower value 1.08 | locus YCL029C, strain bik1, stronger effect = lower value 1.02 | locus YCL061C, strain MRC1, stronger effect = lower value 0.991 | locus YCL069W, strain vba3, stronger effect = lower value 1.01 | locus YCR088W, strain abp1, stronger effect = lower value 1 | locus YDL005C, strain med2, stronger effect = lower value 1.01 | locus YDL035C, strain GPR1, stronger effect = lower value 1 | locus YDL040C, strain nat1, stronger effect = lower value 1.06 | locus YDL074C, strain BRE1, stronger effect = lower value 1.04 | locus YDL101C, strain DUN1, stronger effect = lower value 1.02 | locus YDL134C, strain PPH21, stronger effect = lower value 1.03 | locus YDL185W, strain tfp1, stronger effect = lower value 1.01 | locus YDL192W, strain arf1, stronger effect = lower value 1.05 | locus YDR001C, strain nth1, stronger effect = lower value 1.01 | locus YDR069C, strain doa4, stronger effect = lower value 0.985 | locus YDR101C, strain arx1, stronger effect = lower value 1.03 | locus YDR159W, strain sac3, stronger effect = lower value 1.1 | locus YDR162C, strain NBP2, stronger effect = lower value 1.04 | locus YDR195W, strain ref2 0.955 | locus YDR297W, strain sur2, stronger effect = lower value 1 | locus YDR318W, strain mcm21, stronger effect = lower value 1.01 | locus YDR334W, strain swr1, stronger effect = lower value 1 | locus YDR335W, strain msn5, stronger effect = lower value 1.01 | locus YDR388W, stronger effect = lower value 1.01 | locus YDR392W, strain spt3, stronger effect = lower value 1.02 | locus YDR502C, strain sam2, stronger effect = lower value 1 | locus YEL003W, strain gim4, stronger effect = lower value 0.99 | locus YEL037C, strain rad23, stronger effect = lower value 1.04 | locus YEL061C, strain CIN8 (second series), stronger effect = lower value 1 | locus YEL061C, strain CIN8, stronger effect = lower value 1.02 | locus YER015W, strain faa2, stronger effect = lower value 1 | locus YER110C, stronger effect = lower value 0.995 | locus YER111C, strain swi4, stronger effect = lower value 1.04 | locus YER155C, strain BEM2 (second series), stronger effect = lower value 0.967 | locus YER155C, strain BEM2, stronger effect = lower value 1.03 | locus YER167W, strain BCK2, stronger effect = lower value 1.01 | locus YFR010W, strain ubp6, stronger effect = lower value 1.02 | locus YGL078C, strain dbp3, stronger effect = lower value 1 | locus YGL086W, strain mad1, stronger effect = lower value 1.02 | locus YGL167C, strain pmr1, stronger effect = lower value 1.02 | locus YGL173C, strain kem1, stronger effect = lower value 0.991 | locus YGL227W, strain vid30, stronger effect = lower value 1 | locus YGL240W, strain doc1, stronger effect = lower value 0.99 | locus YGL248W, strain PDE1, stronger effect = lower value 1.03 | locus YGL253W, strain hxk2, stronger effect = lower value 1.03 | locus YGR078C, strain PAC10, stronger effect = lower value 1.03 | locus YGR135W, strain pre9, stronger effect = lower value 0.993 | locus YGR229C, strain SMI1, stronger effect = lower value 1.08 | locus YGR252W, strain gcn5, stronger effect = lower value 1.07 | locus YHR013C, strain ard1, stronger effect = lower value 1.06 | locus YHR027C, strain rpn1, stronger effect = lower value 1.01 | locus YHR030C, strain SLT2, stronger effect = lower value 1.03 and 1.01 | locus YHR079C, strain IRE1 (second series), stronger effect = lower value 0.998 | locus YHR079C, strain IRE1, stronger effect = lower value 0.999 | locus YHR129C, strain ARP1, stronger effect = lower value 1.03 | locus YHR142W, strain chs7, stronger effect = lower value 1.06 | locus YHR200W, strain rpn10, stronger effect = lower value 0.988 | locus YIL066C, strain RNR3, stronger effect = lower value 1.04 | locus YIL073C, strain SPO22, stronger effect = lower value 1.05 | locus YIL125W, strain kgd1, stronger effect = lower value 0.992 | locus YJL092W, strain hpr5, stronger effect = lower value 1.01 | locus YJL095W, strain BCK1 (second series), stronger effect = lower value 1.03 | locus YJL095W, strain BCK1, stronger effect = lower value 1.06 and 1.01 | locus YJL115W, strain asf1, stronger effect = lower value 1.03 | locus YJL129C, strain trk1, stronger effect = lower value 1.03 | locus YJL134W, strain LCB3, stronger effect = lower value 1.02 | locus YJL154C, strain vps35, stronger effect = lower value 1 | locus YJL164C, strain tpk1, stronger effect = lower value 1.01 | locus YJL166W, strain qcr8, stronger effect = lower value 1.01 | locus YJL187C, strain SWE1 (second series), stronger effect = lower value 1.01 | locus YJL187C, strain SWE1, stronger effect = lower value 0.996
active: locus YBR279W, strain paf1, stronger effect = lower value 1.09 [resistant] | locus YDR137W, strain rgp1, stronger effect = lower value 1.16 [resistant] | locus YER016W, strain bim1, stronger effect = lower value 1.17 [resistant] | locus YHR094C, strain hxt1, stronger effect = lower value 1.14 [resistant] | locus YIR030C, strain dcg1, stronger effect = lower value 1.18 [resistant]
